High-throughput results as filed in PubChem.
CHO-K1 Ca ag: counter-screen for M1 agonists: effect in parental CHO-K1 cells. Fluo-8 calcium fluorescence; scaled to maximal ATP response, vehicle zero. activation, % at 3 µM. actives 0.48% (n = 360,000). AID 602248; in the data active = activation above about 15%;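 also: untransfected CHO-K1 host cells lacking M1 receptor as counterscreen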
M1 ag: agonists of human M1 muscarinic receptor; CHO-K1 hM1, Fluo-8 calcium fluorescence, agonist mode; 0% DMSO, 100% acetylcholine EC100; AID 588814; activation, % at 3 µM; actives 0.33% (n = 360,000); P11229;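 active = activation above the run's mean compound activation plus 3 SD, cut at about 16% in these data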;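 also: peak over basal fluorescence ratio within a 140 s kinetic read after compound addition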
Target sequence (P11229 whole entry, looked up): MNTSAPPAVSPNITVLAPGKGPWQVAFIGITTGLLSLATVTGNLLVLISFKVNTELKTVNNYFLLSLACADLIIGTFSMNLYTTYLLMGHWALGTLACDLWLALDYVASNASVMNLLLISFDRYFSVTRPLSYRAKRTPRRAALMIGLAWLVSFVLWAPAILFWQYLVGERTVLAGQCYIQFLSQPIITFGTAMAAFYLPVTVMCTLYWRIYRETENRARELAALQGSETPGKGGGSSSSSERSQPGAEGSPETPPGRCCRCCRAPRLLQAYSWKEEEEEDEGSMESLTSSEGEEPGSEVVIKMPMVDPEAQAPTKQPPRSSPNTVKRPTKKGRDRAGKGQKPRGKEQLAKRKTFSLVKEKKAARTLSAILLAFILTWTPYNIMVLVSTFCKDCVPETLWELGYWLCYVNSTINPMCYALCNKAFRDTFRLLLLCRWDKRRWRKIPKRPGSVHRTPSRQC
CHRM1 antagonist: antagonists of human M1 muscarinic receptor. P11229. CHO-K1 hM1, Fluo-8 calcium fluorescence, ACh EC80 antagonist. inhibition, % at 3 µM. actives 1.3% (n = 360,000);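 active = percent inhibition above its own plate's cutoff, namely the mean of that plate's compound wells plus 3 SD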;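 also: peak over basal fluorescence ratio during 140 s after agonist addition; 0% = ACh EC80 plus DMSO and 100% = DMSO alone without agonist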
M1 PAM parental: nonselective activator or artifact in parental CHO-K1 calcium assay | ATP EC20, Fluo-8 calcium fluorescence; 0% at ATP EC20, 100% at ATP max | AID 602247 | activation, % at 3 µM | actives 0.02% (n = 360,000);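 active = activation above the run cutoff, the mean activation of all test compounds plus 3 SD, cut at about 40% in these data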;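 also: peak over basal fluorescence ratio in a 140 s read after ATP addition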
CHO-K1 Ca antag: M1 antagonist counterscreen hit in parental CHO-K1 cells; actives 0.6% (n = 360,000); ATP-induced calcium, Fluo-8 fluorescence; inhibition, % at 3 µM;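 active = inhibition above a per-plate cutoff, the plate's mean sample inhibition plus 3 SD, cut at about 24% in these data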;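 also: 0% = DMSO plus EC80 ATP and 100% = DMSO alone without ATP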
M1 PAM: potentiates human M1 receptor response to acetylcholine. P11229. CHO-K1 hM1, Fluo-8 calcium fluorescence, ACh EC20; 0% = ACh EC20, 100% = maximal ACh. activation, % at 3 µM. actives 0.088% (n = 360,000). AID 588819; in the data active = activation above about 19%, passing the limit was not always enough
The depositor's hits bear a star; nt = no result given. Most compounds without a hit are left out; they make up all but 2.4% or so of the library.

SMILES	CHO-K1 Ca ag	M1 ag	CHRM1 antagonist	M1 PAM parental	CHO-K1 Ca antag	M1 PAM
COc1ccc(NC(=O)NCCCN2CCC(Cc3ccccc3)CC2)cc1	1	-8	-1	-1	-1	-2
CCCCn1c(-c2ccc([N+](=O)[O-])cc2)n[nH]c1=S	0	-6	98*	19	8	-22
Cc1cc(C)cc(N(CC(=O)NCc2ccc(F)cc2)C(=O)c2snc(C(N)=O)c2N)c1	1	16*	-6	15	-7	11
Cc1ccc(Cl)c(OCC(=O)Nc2ccccc2N2CCCCC2)c1	0	-2	20	-12	16	-9
Cc1ccc(-c2nn(-c3ccccc3)cc2C=C2SC(=S)N(CCS(=O)(=O)O)C2=O)cc1	0	0	-20	11	-4	28*
CS(=O)(=O)N(CC(=O)Nc1c(F)cccc1F)c1ccc(C23CC4CC(CC(C4)C2)C3)cc1	1	21*	11	9	-15	5
Cc1csc2c(N3CCN(C(=O)c4ccc(C(C)(C)C)cc4)CC3)ncnc12	12	0	21	-27	22	-14
Cc1ccc(CNC(=O)c2ccc(COc3ccccc3)cc2)cc1	-1	-9	-4	-3	5	0
CC1CCC(C(C)C)C(OCC[N+](C)(C)C)C1 (stereo not drawn)	1	-10	100*	-9	-4	-22
CN(CCc1ccccn1)C(=O)CCC1CCCN(C(=O)c2ccsc2)C1 (stereo not drawn)	0	-7	-6	-1	4	7
Cc1cc(NC(=O)COC(=O)C(C)Oc2ccc(Cl)cc2Cl)no1 (stereo not drawn)	1	-5	-11	12	-17	7
CCC(C)(C)C(=O)Nc1ncc(S(=O)(=O)c2ccc([N+](=O)[O-])cc2)s1	4	16	-11	14	2	-6
Cc1cc(C(C)(C)C)cc(S(=O)(=O)NCCc2ccncc2)c1C	2	-6	18	15	-9	-7
O=C1Nc2ccccc2N(C(=O)c2ccc3ccccc3c2)C1c1nc2ccccc2[nH]1 (stereo not drawn)	1	nt	nt	17	-16	nt
Cc1[nH]c(C)c(S(=O)(=O)NCC(C)c2ccccc2)c1C(=O)N1CCCCC1 (stereo not drawn)	0	-1	-23	10	-8	18
CCOC(=O)c1[nH]c2ccc(C(=O)OC)cc2c1C(=O)OCC	-1	-14	2	-13	25*	-6
O=C(Nc1ccccc1)Nc1ccc(-n2ccc(C(F)(F)F)n2)cc1	17*	4	68*	-19	26*	-24
CCC(C(=O)OCC(=O)C1(O)CCC2C3CCC4=CC(=O)CCC4(C)C3C(O)CC21C)C(C)C (stereo not drawn)	4	-2	84*	-1	-15	-30
CC1(Cc2ccc(Cl)c(Cl)c2)C(=O)Nc2c(Cl)ccc(Cl)c21 (stereo not drawn)	0	2	-16	26	-17	13
COc1ccc(NC(=O)CN(C)C(=O)CNC(=O)c2ccc(C)s2)cc1	3	-3	-11	8	7	5
CCCn1c(N)c(C(=O)NS(=O)(=O)c2ccc(C)cc2)c(=O)n(C)c1=O	17*	0	-3	2	6	6
COc1ccc2cc1Oc1ccc(cc1)CC1c3c(cc(OC)c4c3Oc3cc5c(cc3O4)CCNC5C2)CCN1C (stereo not drawn)	3	-12	91*	-6	-1	-35
CCn1ccnc1CN1CCc2c([nH]c3ccccc23)C1CC(C)C (stereo not drawn)	3	-6	8	7	-12	-10
CCOCCCNc1ncnc2c1[nH]c1ccccc12	6	-1	18	2	4	-9
CC(C)c1nnc(SCC(=O)NCc2ccco2)n1C	0	1	-3	-9	30*	9
SMILES	CHO-K1 Ca ag	M1 ag	CHRM1 antagonist	M1 PAM parental	CHO-K1 Ca antag	M1 PAM
CCOC(=O)C1CCCN(C(=S)Nc2ccc(S(=O)(=O)N3CCOCC3)cc2)C1 (stereo not drawn)	1	63*	54*	6	-10	-30
C[C@H](CO)N1C[C@H](C)[C@H](CN(C)C(=O)Nc2ccccc2F)OCc2cnnn2CCCC1=O	1	-5	-14	14	-12	6
CCSc1nnc(NC(=O)NC(CC)(C(F)(F)F)C(F)(F)F)s1	7	1	7	-5	34*	-2
CCN(C(=O)C(C)Sc1ccc(S(=O)(=O)N2CCOCC2)cn1)c1ccccc1 (stereo not drawn)	2	-3	25	14	-16	-7
COc1ccc(NC(=O)CN2CCN(c3nc(-c4ccc(F)cc4)cs3)CC2)c(OC)c1	0	-5	-7	53*	-26	8
COc1ccc(NC(=O)COc2ccccc2)cc1Cl	1	-3	-11	-10	-4	8
O=c1c2cc(N3CCOCC3)ccc2[nH]c(=S)n1CCCN1CCCCCC1	0	-6	23*	11	-2	-24
C=CCC(O)(CCN1CCCCC1)c1ccccc1 (stereo not drawn)	0	-5	98*	7	-14	-22
COc1ccc(C(=O)C[n+]2ccccc2/C=N/O)cc1	0	-10	16	-7	9	-21
Cc1c(NC(=O)c2ccc(N(C)S(=O)(=O)c3ccccc3)cc2)c(=O)n(-c2ccccc2)n1C	1	-15	7	-1	-2	-6
CC(=NNc1nc2ccccc2s1)c1ncccn1	9	5	4	2	27*	2
O=C(NCc1ccccc1)C(c1ccccc1)N(Cc1cccs1)C(=O)c1cnccn1 (stereo not drawn)	6	1	43*	11	15	-7
CNC(C)C(=O)NC(C(=O)N1CCCC1C(=O)Nc1ccc2[nH]ccc2c1)C(C)C (stereo not drawn)	1	-3	-10	22	-12	3
CC(Sc1nc(N)cc(=O)[nH]1)C(=O)Nc1sc2c(c1C#N)CCCC2 (stereo not drawn)	1	-6	24	-16	30*	-17
CCn1c(NCc2cccs2)nc2ccccc21	0	-3	-26	1	-12	15
CNC(=O)c1ccsc1NC(=O)CS(=O)(=O)c1ccc(F)cc1	2	1	0	-1	23	0
CC1CCCC(NC(=O)NC(=O)COC(=O)c2ccc(O)cc2O)C1C (stereo not drawn)	4	0	-6	12	-6	5
CCOC(=O)Cc1csc(NC(=O)c2ccncc2)n1	1	-1	1	12	4	-2
